Reference: the supplement of paper PMC11732987, “Enantioselective OTUD7B fragment discovery through chemoproteomics screening and high-throughput optimisation” (Communications Chemistry, 2025)

What was measured:
Assay in all cases: log2 ratio of Biotin-Ahx-Ub-VS probe labelling (fragment/DMSO); higher = less target engagement (more negative = stronger competition), active = hit call of the paper (q ≤ 0.05, log2 ratio ≤ -1)
Conditions in all cases: compound concentration: 200 uM; treatment time: 3 h
USP19 = molecular target: T1, USP19 (UniProt O94966)
T1 sequence (whole entry): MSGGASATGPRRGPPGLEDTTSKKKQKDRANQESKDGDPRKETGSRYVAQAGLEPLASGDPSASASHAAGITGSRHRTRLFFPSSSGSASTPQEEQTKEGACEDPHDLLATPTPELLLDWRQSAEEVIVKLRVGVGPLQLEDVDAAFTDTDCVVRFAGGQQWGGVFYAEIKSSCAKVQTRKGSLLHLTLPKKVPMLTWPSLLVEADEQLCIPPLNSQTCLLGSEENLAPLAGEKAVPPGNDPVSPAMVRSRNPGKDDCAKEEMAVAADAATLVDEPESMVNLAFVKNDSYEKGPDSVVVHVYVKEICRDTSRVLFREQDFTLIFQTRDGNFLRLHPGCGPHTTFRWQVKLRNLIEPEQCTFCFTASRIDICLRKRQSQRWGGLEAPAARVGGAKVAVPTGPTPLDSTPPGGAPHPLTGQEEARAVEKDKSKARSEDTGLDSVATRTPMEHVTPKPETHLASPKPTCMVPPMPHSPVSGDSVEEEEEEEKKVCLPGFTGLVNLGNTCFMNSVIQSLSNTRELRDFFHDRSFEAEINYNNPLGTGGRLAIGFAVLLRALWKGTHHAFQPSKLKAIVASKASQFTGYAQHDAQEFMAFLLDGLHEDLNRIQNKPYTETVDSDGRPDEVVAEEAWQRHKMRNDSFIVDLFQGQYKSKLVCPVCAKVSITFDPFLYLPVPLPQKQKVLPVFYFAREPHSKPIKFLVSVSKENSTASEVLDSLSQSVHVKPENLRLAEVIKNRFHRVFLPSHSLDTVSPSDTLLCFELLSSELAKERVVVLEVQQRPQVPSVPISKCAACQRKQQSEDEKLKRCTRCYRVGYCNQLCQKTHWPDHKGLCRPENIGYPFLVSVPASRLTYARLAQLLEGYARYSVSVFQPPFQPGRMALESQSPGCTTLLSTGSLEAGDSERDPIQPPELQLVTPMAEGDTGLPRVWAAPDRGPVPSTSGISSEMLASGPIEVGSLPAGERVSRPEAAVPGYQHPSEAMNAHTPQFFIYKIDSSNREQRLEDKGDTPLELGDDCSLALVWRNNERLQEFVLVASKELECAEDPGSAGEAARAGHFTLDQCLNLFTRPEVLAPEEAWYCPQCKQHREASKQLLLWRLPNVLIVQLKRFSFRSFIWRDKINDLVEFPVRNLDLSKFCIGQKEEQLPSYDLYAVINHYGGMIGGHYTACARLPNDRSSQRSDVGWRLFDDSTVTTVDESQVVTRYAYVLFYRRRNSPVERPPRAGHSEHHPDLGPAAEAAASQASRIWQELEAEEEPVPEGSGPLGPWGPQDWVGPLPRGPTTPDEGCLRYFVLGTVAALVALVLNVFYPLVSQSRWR
In short: (§1)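 Labelled DUBs from HEK293T lysate were NeutrAvidin-enriched, digested with LysC and trypsin, and run by diaPASEF LC-MS/MS. Before that, each 495 µg sample in Tris/CHAPS/IGEPAL buffer with protease inhibitors was treated in triplicate with fragment at 200 µM or vehicle for 3 h, then with Biotin-Ahx-Ub-VS at 0.5 µM final for 1 h. Values are average log2 ratios of fragment over vehicle by unpaired t-test, based on global-median-normalised Spectronaut label-free quantities from proteins with ≥2 unique peptides.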

USP22 = molecular target: T2, USP22 (UniProt Q9UPT9)
T2 sequence (whole entry): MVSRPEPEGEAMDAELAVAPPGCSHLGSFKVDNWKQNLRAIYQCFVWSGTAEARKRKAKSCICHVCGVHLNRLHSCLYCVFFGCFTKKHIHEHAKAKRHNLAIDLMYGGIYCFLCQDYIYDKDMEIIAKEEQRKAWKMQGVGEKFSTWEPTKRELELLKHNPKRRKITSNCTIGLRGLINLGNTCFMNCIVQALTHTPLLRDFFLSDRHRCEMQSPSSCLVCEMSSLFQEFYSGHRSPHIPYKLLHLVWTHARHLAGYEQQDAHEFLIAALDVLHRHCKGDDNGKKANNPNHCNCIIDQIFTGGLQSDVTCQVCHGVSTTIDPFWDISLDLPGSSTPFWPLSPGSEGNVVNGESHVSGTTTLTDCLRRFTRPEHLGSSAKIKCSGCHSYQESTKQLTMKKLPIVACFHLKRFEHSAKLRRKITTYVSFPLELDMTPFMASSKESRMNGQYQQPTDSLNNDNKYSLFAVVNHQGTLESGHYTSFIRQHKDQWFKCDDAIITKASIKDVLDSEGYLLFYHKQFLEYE
In short: as §1

USP24 = USP24 (UniProt Q9UPU5)
USP24, sequence (Q9UPU5 whole entry): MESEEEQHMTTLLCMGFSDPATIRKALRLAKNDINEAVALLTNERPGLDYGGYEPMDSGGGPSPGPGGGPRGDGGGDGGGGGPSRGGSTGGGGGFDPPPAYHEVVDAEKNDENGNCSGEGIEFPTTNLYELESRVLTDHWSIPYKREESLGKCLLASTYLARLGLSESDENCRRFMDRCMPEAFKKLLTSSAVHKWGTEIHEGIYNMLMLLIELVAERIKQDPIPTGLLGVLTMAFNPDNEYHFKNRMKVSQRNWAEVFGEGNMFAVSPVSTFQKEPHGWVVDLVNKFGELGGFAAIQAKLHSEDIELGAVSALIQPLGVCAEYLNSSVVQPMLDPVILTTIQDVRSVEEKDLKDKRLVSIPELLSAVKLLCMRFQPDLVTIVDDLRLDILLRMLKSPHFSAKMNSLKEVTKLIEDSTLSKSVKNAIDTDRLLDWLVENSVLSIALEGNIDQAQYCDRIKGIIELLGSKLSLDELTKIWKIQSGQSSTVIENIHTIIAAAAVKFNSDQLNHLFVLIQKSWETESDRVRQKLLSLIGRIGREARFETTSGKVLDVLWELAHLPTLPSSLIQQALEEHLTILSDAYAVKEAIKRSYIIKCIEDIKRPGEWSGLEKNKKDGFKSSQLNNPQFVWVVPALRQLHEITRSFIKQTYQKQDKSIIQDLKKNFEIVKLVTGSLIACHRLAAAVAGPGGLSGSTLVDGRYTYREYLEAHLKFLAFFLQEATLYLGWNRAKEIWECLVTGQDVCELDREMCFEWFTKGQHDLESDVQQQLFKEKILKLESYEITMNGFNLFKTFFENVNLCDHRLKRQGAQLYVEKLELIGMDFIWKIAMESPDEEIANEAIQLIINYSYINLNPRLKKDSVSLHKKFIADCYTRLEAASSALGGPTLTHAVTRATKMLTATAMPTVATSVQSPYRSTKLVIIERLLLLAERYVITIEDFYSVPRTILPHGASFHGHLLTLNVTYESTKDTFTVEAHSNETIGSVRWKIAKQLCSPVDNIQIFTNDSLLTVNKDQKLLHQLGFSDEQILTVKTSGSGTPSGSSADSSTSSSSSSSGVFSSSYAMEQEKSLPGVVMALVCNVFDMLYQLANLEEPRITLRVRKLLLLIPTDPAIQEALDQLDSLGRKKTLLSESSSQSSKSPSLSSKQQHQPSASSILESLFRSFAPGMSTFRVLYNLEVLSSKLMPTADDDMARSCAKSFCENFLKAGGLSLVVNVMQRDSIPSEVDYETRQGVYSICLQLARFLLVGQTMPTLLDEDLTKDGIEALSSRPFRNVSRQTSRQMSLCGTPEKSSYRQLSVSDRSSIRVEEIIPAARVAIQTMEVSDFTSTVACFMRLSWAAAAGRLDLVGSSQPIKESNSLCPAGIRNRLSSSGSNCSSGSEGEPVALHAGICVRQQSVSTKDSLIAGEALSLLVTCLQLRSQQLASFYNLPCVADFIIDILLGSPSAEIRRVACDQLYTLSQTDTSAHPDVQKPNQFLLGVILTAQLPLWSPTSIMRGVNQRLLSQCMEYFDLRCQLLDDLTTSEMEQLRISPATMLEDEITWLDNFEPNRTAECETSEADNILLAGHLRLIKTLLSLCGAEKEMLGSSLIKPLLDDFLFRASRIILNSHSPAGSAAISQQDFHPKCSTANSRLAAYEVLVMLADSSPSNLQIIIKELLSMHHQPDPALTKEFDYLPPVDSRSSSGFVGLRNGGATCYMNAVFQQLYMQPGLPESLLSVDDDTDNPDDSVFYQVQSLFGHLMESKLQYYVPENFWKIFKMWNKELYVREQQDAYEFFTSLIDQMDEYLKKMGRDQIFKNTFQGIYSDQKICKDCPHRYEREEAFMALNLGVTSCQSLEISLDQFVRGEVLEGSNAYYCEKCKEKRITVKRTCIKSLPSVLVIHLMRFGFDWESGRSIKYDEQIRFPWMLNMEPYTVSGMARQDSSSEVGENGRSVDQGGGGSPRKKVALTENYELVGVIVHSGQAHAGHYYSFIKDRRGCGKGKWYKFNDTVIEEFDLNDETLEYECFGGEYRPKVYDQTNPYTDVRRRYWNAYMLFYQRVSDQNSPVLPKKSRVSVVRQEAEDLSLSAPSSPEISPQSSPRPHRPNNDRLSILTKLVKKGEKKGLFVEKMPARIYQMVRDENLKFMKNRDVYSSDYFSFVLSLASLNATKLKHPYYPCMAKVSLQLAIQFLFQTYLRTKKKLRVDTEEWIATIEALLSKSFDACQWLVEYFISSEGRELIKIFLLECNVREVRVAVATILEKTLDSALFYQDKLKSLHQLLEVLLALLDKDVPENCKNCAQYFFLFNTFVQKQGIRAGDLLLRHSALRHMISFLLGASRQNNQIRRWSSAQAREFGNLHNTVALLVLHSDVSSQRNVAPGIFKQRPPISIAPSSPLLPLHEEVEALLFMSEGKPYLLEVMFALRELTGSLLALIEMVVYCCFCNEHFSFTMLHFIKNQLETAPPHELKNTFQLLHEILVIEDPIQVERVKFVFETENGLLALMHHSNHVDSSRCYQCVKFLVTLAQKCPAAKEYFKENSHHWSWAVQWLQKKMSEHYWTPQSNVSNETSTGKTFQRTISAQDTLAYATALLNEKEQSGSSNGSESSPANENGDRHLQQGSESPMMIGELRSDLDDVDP
In short: as §1

USP25 = molecular target: T3, USP25 (UniProt Q9UHP3)
T3 sequence (whole entry): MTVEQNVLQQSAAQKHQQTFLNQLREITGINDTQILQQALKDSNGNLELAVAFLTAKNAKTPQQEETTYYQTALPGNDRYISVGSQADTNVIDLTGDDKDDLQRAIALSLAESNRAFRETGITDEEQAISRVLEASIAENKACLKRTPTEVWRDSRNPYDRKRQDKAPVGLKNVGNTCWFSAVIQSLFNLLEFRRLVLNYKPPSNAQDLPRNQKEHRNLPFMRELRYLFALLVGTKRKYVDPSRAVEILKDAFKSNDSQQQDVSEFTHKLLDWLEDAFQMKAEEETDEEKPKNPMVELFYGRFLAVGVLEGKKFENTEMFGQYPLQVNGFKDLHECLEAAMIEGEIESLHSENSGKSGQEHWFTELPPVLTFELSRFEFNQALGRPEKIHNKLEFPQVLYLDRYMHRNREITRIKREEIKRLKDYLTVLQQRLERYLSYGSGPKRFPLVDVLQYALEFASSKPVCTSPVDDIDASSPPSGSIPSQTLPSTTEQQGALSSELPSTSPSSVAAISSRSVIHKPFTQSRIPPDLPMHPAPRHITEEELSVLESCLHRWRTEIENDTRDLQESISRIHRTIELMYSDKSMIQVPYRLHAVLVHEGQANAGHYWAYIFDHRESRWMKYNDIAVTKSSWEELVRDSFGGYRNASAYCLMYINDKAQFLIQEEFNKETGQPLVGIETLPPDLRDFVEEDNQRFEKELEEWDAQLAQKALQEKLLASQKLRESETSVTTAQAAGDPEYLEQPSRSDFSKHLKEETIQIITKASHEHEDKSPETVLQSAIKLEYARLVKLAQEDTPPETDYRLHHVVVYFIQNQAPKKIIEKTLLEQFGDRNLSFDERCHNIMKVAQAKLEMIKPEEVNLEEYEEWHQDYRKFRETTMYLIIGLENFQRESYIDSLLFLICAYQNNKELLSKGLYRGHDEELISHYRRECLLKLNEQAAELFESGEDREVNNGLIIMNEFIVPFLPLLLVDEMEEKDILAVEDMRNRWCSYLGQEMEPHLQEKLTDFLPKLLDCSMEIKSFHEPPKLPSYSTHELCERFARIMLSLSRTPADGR
In short: as §1

USP28 = molecular target: T4, USP28 (UniProt Q96RU2)
T4 sequence (whole entry): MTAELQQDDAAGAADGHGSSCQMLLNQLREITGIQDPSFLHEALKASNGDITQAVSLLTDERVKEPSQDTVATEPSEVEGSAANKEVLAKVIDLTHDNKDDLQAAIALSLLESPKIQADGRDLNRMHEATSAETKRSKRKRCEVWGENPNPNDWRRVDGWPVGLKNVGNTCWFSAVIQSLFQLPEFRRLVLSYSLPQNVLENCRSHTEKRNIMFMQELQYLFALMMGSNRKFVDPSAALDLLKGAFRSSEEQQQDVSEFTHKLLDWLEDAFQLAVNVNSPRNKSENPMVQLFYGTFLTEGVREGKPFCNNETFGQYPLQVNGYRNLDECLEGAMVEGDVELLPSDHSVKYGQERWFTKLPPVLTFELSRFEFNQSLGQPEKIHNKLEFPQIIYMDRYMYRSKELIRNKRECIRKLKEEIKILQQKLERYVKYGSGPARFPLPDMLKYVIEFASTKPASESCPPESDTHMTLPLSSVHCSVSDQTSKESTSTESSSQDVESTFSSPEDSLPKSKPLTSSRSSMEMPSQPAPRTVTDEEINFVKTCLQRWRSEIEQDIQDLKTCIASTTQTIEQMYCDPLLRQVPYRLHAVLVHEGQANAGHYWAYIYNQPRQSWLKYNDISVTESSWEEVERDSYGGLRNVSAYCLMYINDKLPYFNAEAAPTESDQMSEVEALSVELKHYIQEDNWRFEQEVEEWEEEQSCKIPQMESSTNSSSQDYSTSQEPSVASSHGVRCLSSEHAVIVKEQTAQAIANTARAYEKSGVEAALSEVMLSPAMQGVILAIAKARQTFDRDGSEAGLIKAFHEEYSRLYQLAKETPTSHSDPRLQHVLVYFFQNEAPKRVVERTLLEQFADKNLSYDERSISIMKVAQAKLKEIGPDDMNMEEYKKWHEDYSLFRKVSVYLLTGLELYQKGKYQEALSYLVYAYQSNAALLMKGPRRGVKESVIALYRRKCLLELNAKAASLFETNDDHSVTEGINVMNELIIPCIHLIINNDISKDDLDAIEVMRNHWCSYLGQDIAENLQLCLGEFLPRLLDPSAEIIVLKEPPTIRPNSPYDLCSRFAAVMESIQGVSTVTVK
In short: as §1

Measured: log2 ratio of Biotin-Ahx-Ub-VS probe labelling

NC(=O)C(Cc1ccccc1)NC(=O)CCl (stereo not given)
inactive: USP19 -0.0793 | USP22 -0.0897 | USP24 -0.0605 | USP25 -0.291 | USP28 -0.39
